# Measured values taken from the supplement of paper PMC10849652.
# About 7,900 targets were measured; listed, in parts, are those with a hit and a random draw of the rest. About 0.6% of all pairs of compound and target were hits. A number with no mark means an inactive call.
# How the values were obtained:
# Assay in all cases: log2 fold change, soluble protein after heating vs DMSO (PISA); higher = thermal stabilisation; K562 cells, 10 uM, 30 min; active = over 0.2 and 3.5 SD of the protein, either way, in both replicates (recomputed)
# [1] = compound: COC1=CC=C(C=C1)CN2C=CC3=C2C=C(C=C3)C(=O)NO
# Outline: (§1)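 Quantification of soluble protein used TMTpro 16plex LC-MS/MS, with channel sums equalised. Samples were the supernatant after 21,000xg for 90 min of pooled aliquots from K562 cells (2×10^6 cells/mL) treated with 10 μM compound for 30 min, heated for 3 min over 48°C-58°C, and extracted in PBS with 0.5% NP-40 at 4°C. Values, from duplicates, describe thermal stability against control samples on a log2 fold-change scale.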
# filanesib = compound: CON(C)C(=O)N1N=C(c2cc(F)ccc2F)S[C@@]1(CCCN)c1ccccc1 [filanesib]
# Outline: as §1
# zotarolimus = compound: CO[C@H]1C[C@@H]2CC[C@@H](C)[C@@](O)(O2)C(=O)C(=O)N2CCCC[C@H]2C(=O)O[C@H]([C@H](C)C[C@@H]2CC[C@H](n3cnnn3)[C@H](OC)C2)CC(=O)[C@H](C)/C=C(\C)[C@@H](O)[C@@H](OC)C(=O)[C@H](C)C[C@H](C)/C=C/C=C/C=C/1C [zotarolimus]
# Outline: as §1
# idasanutlin = compound: COc1cc(C(=O)O)ccc1NC(=O)[C@@H]1N[C@@H](CC(C)(C)C)[C@](C#N)(c2ccc(Cl)cc2F)[C@H]1c1cccc(Cl)c1F [idasanutlin]
# Outline: as §1
# alisertib = compound: COc1cc(Nc2ncc3c(n2)-c2ccc(Cl)cc2C(c2c(F)cccc2OC)=NC3)ccc1C(=O)O [alisertib]
# Outline: as §1
# [2] = compound: COc1cc2nc(-c3cc(F)ccc3O)nc(N[C@@H]3CNC[C@H]3C(C)(C)O)c2cc1OC
# Outline: as §1
# gefitinib = compound: COc1cc2ncnc(Nc3ccc(F)c(Cl)c3)c2cc1OCCCN1CCOCC1 [gefitinib]
# Outline: as §1
# [3] = compound: COc1cccc2cc(-c3nc([C@H]4CC[C@H](C(=O)O)CC4)n4ncnc(N)c34)[nH]c12
# Outline: as §1
# lapatinib = compound: CS(=O)(=O)CCNCc1ccc(-c2ccc3ncnc(Nc4ccc(OCc5cccc(F)c5)c(Cl)c4)c3c2)o1 [lapatinib]
# Outline: as §1
# pictilisib = compound: CS(=O)(=O)N1CCN(Cc2cc3nc(-c4cccc5[nH]ncc45)nc(N4CCOCC4)c3s2)CC1 [pictilisib]
# Outline: as §1
# [4] = compound: CS(=O)(=O)c1ccc(-c2cnc(N)c(C(=O)Nc3ccccc3)n2)cc1
# Outline: as §1
# crizotinib = compound: C[C@@H](Oc1cc(-c2cnn(C3CCNCC3)c2)cnc1N)c1c(Cl)ccc(F)c1Cl [crizotinib]
# Outline: as §1
# [5] = compound: C[C@@H]1COCCN1C2=NC(=NC(=C2)C3(CC3)S(=O)(=O)C)C4=C5C=CNC5=CC=C4
# Outline: as §1
# [6] = compound: C[C@H](C1=CC=C(C=C1)C(=O)NC2=C3C=CNC3=NC=C2)N
# Outline: as §1
# duvelisib = compound: C[C@H](Nc1ncnc2nc[nH]c12)c1cc2cccc(Cl)c2c(=O)n1-c1ccccc1 [duvelisib]
# Outline: as §1
# gandotinib = compound: Cc1cc(Nc2cc(CN3CCOCC3)c3nc(C)c(Cc4ccc(Cl)cc4F)n3n2)n[nH]1 [gandotinib]
# Outline: as §1
# tozasertib = compound: Cc1cc(Nc2cc(N3CCN(C)CC3)nc(Sc3ccc(NC(=O)C4CC4)cc3)n2)n[nH]1 [tozasertib]
# Outline: as §1
# [7] = compound: Cc1cc(SCc2sc(-c3ccc(C(F)(F)F)cc3)nc2C)ccc1OCC(=O)O
# Outline: as §1
# doramapimod = compound: Cc1ccc(-n2nc(C(C)(C)C)cc2NC(=O)Nc2ccc(OCCN3CCOCC3)c3ccccc23)cc1 [doramapimod]
# Outline: as §1
# ispinesib = compound: Cc1ccc(C(=O)N(CCCN)[C@@H](c2nc3cc(Cl)ccc3c(=O)n2Cc2ccccc2)C(C)C)cc1 [ispinesib]
# Outline: as §1
# Sequence of UniProt P07951 (P07951 whole entry, looked up): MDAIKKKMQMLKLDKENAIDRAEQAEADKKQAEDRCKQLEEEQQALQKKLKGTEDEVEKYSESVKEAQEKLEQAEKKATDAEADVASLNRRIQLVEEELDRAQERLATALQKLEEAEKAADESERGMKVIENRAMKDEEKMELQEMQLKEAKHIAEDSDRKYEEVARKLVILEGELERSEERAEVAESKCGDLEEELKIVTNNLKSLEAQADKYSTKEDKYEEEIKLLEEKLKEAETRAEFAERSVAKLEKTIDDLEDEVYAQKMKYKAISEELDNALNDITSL
# Sequence of UniProt Q9P253 (Q9P253 whole entry, looked up): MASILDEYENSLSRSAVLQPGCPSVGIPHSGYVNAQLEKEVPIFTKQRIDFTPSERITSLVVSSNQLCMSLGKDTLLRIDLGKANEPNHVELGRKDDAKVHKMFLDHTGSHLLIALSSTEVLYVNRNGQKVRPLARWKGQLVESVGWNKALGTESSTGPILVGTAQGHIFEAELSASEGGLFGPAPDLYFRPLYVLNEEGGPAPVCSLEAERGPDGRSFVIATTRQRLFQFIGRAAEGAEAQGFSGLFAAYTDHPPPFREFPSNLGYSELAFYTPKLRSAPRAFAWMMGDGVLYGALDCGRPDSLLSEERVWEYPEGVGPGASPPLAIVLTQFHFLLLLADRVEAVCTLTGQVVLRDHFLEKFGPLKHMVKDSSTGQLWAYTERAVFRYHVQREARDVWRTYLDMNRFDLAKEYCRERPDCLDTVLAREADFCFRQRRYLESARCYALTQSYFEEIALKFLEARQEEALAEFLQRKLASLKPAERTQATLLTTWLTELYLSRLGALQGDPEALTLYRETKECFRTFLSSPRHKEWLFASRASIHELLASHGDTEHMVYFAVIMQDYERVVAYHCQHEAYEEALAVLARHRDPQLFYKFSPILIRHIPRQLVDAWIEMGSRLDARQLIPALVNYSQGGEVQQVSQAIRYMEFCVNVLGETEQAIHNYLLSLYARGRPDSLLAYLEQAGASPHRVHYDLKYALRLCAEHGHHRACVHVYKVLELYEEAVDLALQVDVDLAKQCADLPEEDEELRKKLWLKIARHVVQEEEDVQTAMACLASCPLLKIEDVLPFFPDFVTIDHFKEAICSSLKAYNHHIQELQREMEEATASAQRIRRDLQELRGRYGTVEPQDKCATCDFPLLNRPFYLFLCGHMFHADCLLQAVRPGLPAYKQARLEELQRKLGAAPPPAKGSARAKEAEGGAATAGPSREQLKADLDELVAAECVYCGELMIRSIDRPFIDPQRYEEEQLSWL
# Sequence of UniProt Q6ZVM7 (Q6ZVM7 whole entry, looked up): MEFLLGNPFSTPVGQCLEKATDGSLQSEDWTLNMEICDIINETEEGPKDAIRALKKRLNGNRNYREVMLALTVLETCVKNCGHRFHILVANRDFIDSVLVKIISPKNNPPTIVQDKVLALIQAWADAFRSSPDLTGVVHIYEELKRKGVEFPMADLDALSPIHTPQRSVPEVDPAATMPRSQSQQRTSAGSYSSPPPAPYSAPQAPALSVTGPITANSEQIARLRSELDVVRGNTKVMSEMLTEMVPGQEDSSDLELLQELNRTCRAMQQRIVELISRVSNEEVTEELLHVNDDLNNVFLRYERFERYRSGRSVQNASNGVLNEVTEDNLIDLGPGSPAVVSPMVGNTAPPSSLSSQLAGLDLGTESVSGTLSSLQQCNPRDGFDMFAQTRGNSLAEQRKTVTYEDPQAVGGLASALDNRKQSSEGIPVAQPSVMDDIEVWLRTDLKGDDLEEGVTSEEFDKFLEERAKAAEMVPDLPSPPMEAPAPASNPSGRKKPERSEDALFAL
# Sequence of UniProt Q9UBK9 (Q9UBK9 whole entry, looked up): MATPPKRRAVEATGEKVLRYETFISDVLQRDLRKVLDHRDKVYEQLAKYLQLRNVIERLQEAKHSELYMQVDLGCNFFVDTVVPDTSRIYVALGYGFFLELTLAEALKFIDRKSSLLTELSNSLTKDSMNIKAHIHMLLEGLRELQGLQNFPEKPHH
# Sequence of UniProt Q14157 (Q14157 whole entry, looked up): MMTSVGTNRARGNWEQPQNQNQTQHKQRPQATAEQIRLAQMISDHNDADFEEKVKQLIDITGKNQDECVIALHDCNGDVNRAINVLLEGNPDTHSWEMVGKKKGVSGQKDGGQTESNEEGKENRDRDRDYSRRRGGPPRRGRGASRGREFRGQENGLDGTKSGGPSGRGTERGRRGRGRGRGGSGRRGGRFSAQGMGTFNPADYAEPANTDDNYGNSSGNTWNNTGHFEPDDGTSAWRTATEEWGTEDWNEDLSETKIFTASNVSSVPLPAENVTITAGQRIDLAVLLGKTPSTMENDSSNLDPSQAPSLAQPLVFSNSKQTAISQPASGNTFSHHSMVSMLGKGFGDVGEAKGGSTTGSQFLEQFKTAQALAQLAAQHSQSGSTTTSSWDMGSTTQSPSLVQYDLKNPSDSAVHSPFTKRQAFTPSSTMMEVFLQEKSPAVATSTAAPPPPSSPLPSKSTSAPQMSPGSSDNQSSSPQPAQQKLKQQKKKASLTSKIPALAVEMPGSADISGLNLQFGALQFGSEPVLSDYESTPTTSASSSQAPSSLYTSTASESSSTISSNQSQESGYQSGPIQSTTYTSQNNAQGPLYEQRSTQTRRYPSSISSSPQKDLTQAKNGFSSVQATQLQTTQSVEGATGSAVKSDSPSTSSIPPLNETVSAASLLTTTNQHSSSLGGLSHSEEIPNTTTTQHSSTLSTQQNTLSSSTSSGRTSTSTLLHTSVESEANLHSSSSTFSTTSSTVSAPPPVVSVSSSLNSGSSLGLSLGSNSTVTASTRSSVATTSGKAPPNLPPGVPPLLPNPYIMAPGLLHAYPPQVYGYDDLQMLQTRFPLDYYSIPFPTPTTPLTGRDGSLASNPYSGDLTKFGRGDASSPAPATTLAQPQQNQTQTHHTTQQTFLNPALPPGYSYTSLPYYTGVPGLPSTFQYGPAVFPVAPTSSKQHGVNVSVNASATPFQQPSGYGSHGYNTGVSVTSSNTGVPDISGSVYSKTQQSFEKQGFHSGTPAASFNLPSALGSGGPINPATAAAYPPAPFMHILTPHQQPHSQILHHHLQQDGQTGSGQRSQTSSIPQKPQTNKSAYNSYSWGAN
# Sequence of UniProt O43617 (O43617 whole entry, looked up): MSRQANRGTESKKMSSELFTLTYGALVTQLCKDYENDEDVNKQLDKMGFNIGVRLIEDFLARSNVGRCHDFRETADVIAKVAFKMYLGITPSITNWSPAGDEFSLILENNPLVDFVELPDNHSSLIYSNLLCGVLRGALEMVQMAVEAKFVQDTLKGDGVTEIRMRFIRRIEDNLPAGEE
# Sequence of UniProt Q9Y2L5 (Q9Y2L5 whole entry, looked up): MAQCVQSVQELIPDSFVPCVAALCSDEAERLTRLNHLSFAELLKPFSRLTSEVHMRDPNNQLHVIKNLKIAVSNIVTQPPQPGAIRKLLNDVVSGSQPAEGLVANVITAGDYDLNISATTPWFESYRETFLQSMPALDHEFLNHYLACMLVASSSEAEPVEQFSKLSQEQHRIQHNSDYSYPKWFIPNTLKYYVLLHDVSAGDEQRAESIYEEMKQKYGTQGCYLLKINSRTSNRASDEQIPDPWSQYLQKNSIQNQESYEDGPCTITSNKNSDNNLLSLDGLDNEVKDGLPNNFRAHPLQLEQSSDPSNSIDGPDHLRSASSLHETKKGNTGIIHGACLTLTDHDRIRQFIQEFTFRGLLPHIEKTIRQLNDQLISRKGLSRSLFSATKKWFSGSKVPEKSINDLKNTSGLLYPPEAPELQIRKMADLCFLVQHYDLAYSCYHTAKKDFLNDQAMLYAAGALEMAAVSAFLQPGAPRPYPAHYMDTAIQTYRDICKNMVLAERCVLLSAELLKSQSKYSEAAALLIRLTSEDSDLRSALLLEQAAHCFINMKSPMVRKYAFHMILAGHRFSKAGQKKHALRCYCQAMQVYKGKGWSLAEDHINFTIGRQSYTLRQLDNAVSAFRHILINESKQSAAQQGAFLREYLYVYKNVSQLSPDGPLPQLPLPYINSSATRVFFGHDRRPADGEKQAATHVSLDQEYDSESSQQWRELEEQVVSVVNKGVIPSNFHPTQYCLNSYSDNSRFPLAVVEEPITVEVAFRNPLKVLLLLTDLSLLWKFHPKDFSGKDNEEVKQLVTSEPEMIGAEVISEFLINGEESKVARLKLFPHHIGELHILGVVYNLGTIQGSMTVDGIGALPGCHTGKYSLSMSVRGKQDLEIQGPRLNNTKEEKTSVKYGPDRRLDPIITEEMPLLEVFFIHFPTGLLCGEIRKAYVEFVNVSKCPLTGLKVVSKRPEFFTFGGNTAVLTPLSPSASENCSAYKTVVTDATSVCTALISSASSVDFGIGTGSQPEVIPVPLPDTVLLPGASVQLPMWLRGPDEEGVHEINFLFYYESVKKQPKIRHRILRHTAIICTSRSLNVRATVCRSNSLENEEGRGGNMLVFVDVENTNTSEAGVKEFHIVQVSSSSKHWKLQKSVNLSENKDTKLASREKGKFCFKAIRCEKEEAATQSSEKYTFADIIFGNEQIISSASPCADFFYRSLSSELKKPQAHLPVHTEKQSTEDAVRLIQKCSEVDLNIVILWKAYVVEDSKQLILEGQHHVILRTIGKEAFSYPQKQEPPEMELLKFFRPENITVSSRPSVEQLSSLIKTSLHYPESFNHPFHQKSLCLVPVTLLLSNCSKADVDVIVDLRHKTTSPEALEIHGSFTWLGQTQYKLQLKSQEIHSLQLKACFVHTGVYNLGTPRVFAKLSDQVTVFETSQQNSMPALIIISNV
# Sequence of UniProt Q96LJ8 (Q96LJ8 whole entry, looked up): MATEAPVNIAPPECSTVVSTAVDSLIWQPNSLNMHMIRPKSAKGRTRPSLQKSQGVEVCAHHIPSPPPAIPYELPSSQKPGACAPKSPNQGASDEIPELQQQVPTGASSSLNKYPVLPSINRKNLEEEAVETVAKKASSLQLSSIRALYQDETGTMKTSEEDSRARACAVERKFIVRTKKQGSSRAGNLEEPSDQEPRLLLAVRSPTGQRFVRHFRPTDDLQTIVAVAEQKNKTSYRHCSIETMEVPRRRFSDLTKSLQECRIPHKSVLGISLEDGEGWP
Target,log2 fold change [1],log2 fold change (filanesib),log2 fold change (zotarolimus),log2 fold change (idasanutlin),log2 fold change (alisertib),log2 fold change [2],log2 fold change (gefitinib),log2 fold change [3],log2 fold change (lapatinib),log2 fold change (pictilisib),log2 fold change [4],log2 fold change (crizotinib),log2 fold change [5],log2 fold change [6],log2 fold change (duvelisib),log2 fold change (gandotinib),log2 fold change (tozasertib),log2 fold change [7],log2 fold change (doramapimod),log2 fold change (ispinesib)
TMEM177 (UniProt Q53S58),-0.037,-0.115,0.019,-0.077,-0.199,-0.154,0.077,0.086,-0.016,0.151,0.005,0.033,0.065,0.011,0.039,0.025,0.087,0.053,-0.062,-0.304 (active)
TRAPPC3 (UniProt O43617),-0.141,-0.069,-0.037,-0.025,-0.055,0.012,0.007,0.067,0.023,0.023,-0.003,0.002,0.074,-0.006,0.06,-0.048,0.028,0.017,-0.008,-0.023
UXT isoform 2 (UniProt Q9UBK9),0.473 (active),0.001,-0.067,0.026,-0.016,0.033,0.049,-0.025,0.077,0.25,0.063,0.056,0.184,0.006,0.017,0.255,0.021,-0.034,0.017,-0.035
TRAPPC8 (UniProt Q9Y2L5),0.032,-0.017,0.03,-0.059,0.003,0.013,0.009,-0.021,0.021,-0.001,0.036,-0.033,-0.008,0.032,0.002,-0.056,0.015,0.117,-0.012,-0.138
USP25 isoform 3 (UniProt Q9UHP3),-0.011,0.037,0.014,-0.039,0.027,0.004,0.032,0.022,0.001,0.018,0.042,-0.003,-0.017,-0.062,0.05,-0.024,0.036,0.021,0.007,-0.025
TTC4 (UniProt O95801),0.087,0.004,0.016,-0.003,0.029,0.054,0.032,-0.072,-0.003,-0.016,0.046,-0.001,0.017,0.029,0.032,-0.025,0.061,0.134,-0.028,0.108
UBAP2L isoform 5 (UniProt Q14157),-0.026,-0.014,-0.03,-0.047,-0.034,0,-0.019,0.012,0,-0.015,-0.028,0.051,-0.07,-0.007,0.035,0.007,-0.013,0.016,-0.038,0.026
TPM2 (UniProt P07951),0.503 (active),-0.024,0.013,-0.026,-0.058,-0.055,-0.003,-0.14,0.166,-0.181,-0.016,-0.012,-0.167,-0.29,-0.131,-0.046,0,-0.117,0.059,0.122
WDR62 isoform 4 (UniProt O43379),-0.036,0.016,0.028,0.02,-0.024,-0.026,0.049,0.046,0.054,0.015,0.064,-0.137,0.07,-0.064,0.011,-0.204 (active),-0.068,-0.016,-0.057,-0.02
TRMT2A (UniProt Q8IZ69),-0.322 (active),0.061,0.016,0.04,-0.051,-0.158,-0.006,-0.071,0.016,-0.096,-0.034,-0.016,-0.072,0.152,-0.041,0.019,0.063,0.045,0.07,-0.122
VPS52 (UniProt Q8N1B4),-0.003,0.017,0.044,0.088,-0.069,0.058,0.014,-0.022,-0.043,-0.02,-0.001,-0.102,-0.031,0.058,0.033,-0.122,0.022,-0.013,0.008,-0.068
VPS13B (UniProt Q7Z7G8),0.019,-0.11,-0.007,0.025,0.07,-0.111,0.019,0.07,-0.018,0.057,0.023,0.015,0.045,-0.033,-0.064,-0.062,-0.01,0.015,0.028,-0.134
TMEM214 (UniProt Q6NUQ4),-0.003,0.185,-0.013,-0.045,-0.041,0.282 (active),-0.012,-0.111,0.046,-0.055,-0.018,0.123,-0.043,0.067,0.011,-0.079,0.028,0.048,-0.013,0.072
UBXN10 (UniProt Q96LJ8),0.059,0.038,-0.049,,0.016,-0.071,-0.079,-0.11,0.097,-0.008,-0.03,-0.121,-0.091,-0.09,-0.017,0.161,-0.122,-0.008,-0.014,-0.124
VPS18 (UniProt Q9P253),-0.011,0.009,0.024,-0.053,-0.102,-0.017,-0.028,-0.041,0.033,-0.07,-0.008,-0.21,-0.013,0.05,-0.035,-0.041,0.009,0.063,-0.014,-0.203
TOM1L2 (UniProt Q6ZVM7),-0.04,0.029,-0.036,-0.002,,,0.028,,,,0.03,0.101,0.118,0.087,0.099,,,0.035,0.02,
